{
  "source": "paper PMC4336329",
  "about": "(PLoS ONE, 2015)",
  "note": "The campaign covered roughly 310,000 compounds. About 14,000 (4.5%) showed an effect of 50% or more. Effects have a minus sign here. The sample holds strong results, similar compounds and a random draw of the others, so the mix is not that of the screen.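 Also: peak tail current of the secondary pulse compared with the same well before compound.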",
  "data": [
    {"target": "human ether-à-go-go-related gene (hERG) potassium channel (human, UniProt Q12809)", "sequence (Q12809 whole entry, looked up)": "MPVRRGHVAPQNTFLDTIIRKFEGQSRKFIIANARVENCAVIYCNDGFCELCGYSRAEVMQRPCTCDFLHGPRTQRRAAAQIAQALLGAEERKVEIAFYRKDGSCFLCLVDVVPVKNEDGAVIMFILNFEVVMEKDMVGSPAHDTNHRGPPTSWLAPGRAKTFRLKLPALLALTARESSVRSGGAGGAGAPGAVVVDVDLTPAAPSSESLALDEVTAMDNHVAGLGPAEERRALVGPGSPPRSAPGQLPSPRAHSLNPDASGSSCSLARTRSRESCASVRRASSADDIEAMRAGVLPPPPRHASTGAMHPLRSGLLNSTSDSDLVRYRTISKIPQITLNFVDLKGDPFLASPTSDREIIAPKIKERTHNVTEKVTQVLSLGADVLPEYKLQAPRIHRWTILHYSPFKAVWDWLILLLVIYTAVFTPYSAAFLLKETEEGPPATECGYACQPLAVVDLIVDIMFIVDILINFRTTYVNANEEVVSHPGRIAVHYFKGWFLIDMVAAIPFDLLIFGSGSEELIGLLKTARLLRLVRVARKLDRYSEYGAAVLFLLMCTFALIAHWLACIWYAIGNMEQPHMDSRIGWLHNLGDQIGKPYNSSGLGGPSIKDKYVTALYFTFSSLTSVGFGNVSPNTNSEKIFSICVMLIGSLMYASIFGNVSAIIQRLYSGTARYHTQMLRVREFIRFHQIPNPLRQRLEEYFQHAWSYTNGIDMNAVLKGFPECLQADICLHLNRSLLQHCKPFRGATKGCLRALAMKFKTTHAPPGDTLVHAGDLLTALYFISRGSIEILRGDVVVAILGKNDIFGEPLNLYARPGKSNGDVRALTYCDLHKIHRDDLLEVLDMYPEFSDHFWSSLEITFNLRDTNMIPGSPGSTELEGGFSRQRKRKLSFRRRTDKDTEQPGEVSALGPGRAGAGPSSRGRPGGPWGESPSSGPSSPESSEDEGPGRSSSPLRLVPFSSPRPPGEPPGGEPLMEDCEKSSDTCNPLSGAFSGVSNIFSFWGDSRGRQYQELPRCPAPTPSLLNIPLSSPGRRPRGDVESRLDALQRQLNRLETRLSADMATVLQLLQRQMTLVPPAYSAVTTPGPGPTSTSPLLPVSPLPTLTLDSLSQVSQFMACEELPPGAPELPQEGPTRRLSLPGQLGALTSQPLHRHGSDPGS", "assay": "primary screen, population patch clamp on CHO cells stably expressing hERG; higher = less effect of the substance", "units": {"hERG current change (%, negative = inhibition) at 10uM": "%"}, "values": [
      {"smiles": "OCCN1CCOCCOc2ccccc2OCCOCC1", "hERG current change (%, negative = inhibition) at 10uM": 1.57},
      {"smiles": "N#Cc1ccc(NC(=S)NC(=O)CCc2ccc(S(=O)(=O)N3CCOCC3)cc2)cc1", "hERG current change (%, negative = inhibition) at 10uM": 0.205},
      {"smiles": "Cc1cccc(NC(=O)CSc2nccn2Cc2ccco2)c1", "hERG current change (%, negative = inhibition) at 10uM": 0.772},
      {"smiles": "CNC(=O)/C=C/c1cccc(C(F)(F)F)c1", "hERG current change (%, negative = inhibition) at 10uM": 4.99},
      {"smiles": "COc1ccc2c(CC(=O)OCC(=O)Nc3ccccc3[N+](=O)[O-])coc2c1", "hERG current change (%, negative = inhibition) at 10uM": 19.4},
      {"smiles": "Cc1ccc(OCc2nnc(SCC(=O)c3ccccc3)n2Cc2ccco2)cc1", "hERG current change (%, negative = inhibition) at 10uM": -47.1},
      {"smiles": "CC(C)CC(COCc1ccc([N+](=O)[O-])cc1)N1CCN(C(=O)c2ccc(C(F)(F)F)cc2)CCC1=O", "note": "(stereo not drawn)", "hERG current change (%, negative = inhibition) at 10uM": -67.1},
      {"smiles": "CCc1cc2c(SCC(=O)NC3CCS(=O)(=O)C3)ncnc2s1", "note": "(stereo not drawn)", "hERG current change (%, negative = inhibition) at 10uM": -1.87},
      {"smiles": "O=C(NC(=S)Nc1ccc2cn[nH]c2c1)c1ccccc1", "hERG current change (%, negative = inhibition) at 10uM": -2.32},
      {"smiles": "Cc1noc(C)c1CSCC(=O)Nc1cc(S(C)(=O)=O)ccc1Cl", "hERG current change (%, negative = inhibition) at 10uM": 0.564},
      {"smiles": "CCC(C)NC(=O)CSc1nc2c(sc(=S)n2Cc2ccco2)c(=O)n1-c1ccccc1", "note": "(stereo not drawn)", "hERG current change (%, negative = inhibition) at 10uM": -9.99},
      {"smiles": "CCOc1ccc(Cl)cc1S(=O)(=O)N1CCCC1", "hERG current change (%, negative = inhibition) at 10uM": -6.06},
      {"smiles": "COc1ccc(N2CCN(C(=O)C3CCN(S(=O)(=O)c4cccs4)CC3)CC2)cc1", "hERG current change (%, negative = inhibition) at 10uM": -49.3},
      {"smiles": "COc1ccc(OCC(=O)Nc2ccccc2O)cc1", "hERG current change (%, negative = inhibition) at 10uM": -12.5},
      {"smiles": "Cc1cccc(C)c1NC(=O)CCS(=O)(=O)c1ccc(Br)cc1", "hERG current change (%, negative = inhibition) at 10uM": 31.2},
      {"smiles": "CC(c1nc2ccccc2c(=O)[nH]1)N1CCCN(S(=O)(=O)c2ccc(F)cc2)CC1", "note": "(stereo not drawn)", "hERG current change (%, negative = inhibition) at 10uM": -59.1},
      {"smiles": "CCN(Cc1cc2cc(C)ccc2[nH]c1=O)C(=O)c1cccc([N+](=O)[O-])c1", "hERG current change (%, negative = inhibition) at 10uM": -37.9},
      {"smiles": "Cc1cccc(NC(=O)Cn2cccc2)c1", "hERG current change (%, negative = inhibition) at 10uM": -5.5},
      {"smiles": "CCOC(=O)C1(CCOc2ccccc2)CCN(Cc2ccc(OC)c(O)c2)CC1", "hERG current change (%, negative = inhibition) at 10uM": -82.2},
      {"smiles": "O=C(N/N=C1\\C(=O)c2cccc3cccc1c23)c1ccc(O)cc1", "hERG current change (%, negative = inhibition) at 10uM": 8.35},
      {"smiles": "O=C(CN1CCN(c2ccc(Cl)cc2)CC1)c1ccccc1", "hERG current change (%, negative = inhibition) at 10uM": -6.33},
      {"smiles": "O=C(NC1CCCN(Cc2ccccc2F)C1)c1cccc(N2CCCC2=O)c1", "note": "(stereo not drawn)", "hERG current change (%, negative = inhibition) at 10uM": 4.16},
      {"smiles": "COc1cc(CN2CCN(c3ccccc3F)CC2)c([N+](=O)[O-])cc1OC", "hERG current change (%, negative = inhibition) at 10uM": -27.4},
      {"smiles": "CCCOc1ccc(C(=O)N2CCN(c3ccc(NC(=O)CC)cc3Cl)CC2)cc1", "hERG current change (%, negative = inhibition) at 10uM": -77},
      {"smiles": "COc1ccc(OC)c(CN2CCN(CCCc3ccccc3)C(CCO)C2)c1", "note": "(stereo not drawn)", "hERG current change (%, negative = inhibition) at 10uM": -68.6},
      {"smiles": "O=C(NCC(c1ccco1)N1CCc2ccccc2C1)c1ccc(Cl)cc1", "note": "(stereo not drawn)", "hERG current change (%, negative = inhibition) at 10uM": -47.8},
      {"smiles": "CCCCCCCCOC(=O)c1nc(Cl)c(Cl)c(N)c1Cl", "hERG current change (%, negative = inhibition) at 10uM": -66.3},
      {"smiles": "O=C(NCCc1cccnc1)C1CCC(=O)N(Cc2cccc(C(F)(F)F)c2)C1", "note": "(stereo not drawn)", "hERG current change (%, negative = inhibition) at 10uM": -8.64},
      {"smiles": "CN(C(=O)c1ccco1)c1nc(-c2ccc(Cl)cc2)cs1", "hERG current change (%, negative = inhibition) at 10uM": 8.09},
      {"smiles": "O=c1c2ccccc2oc2cc(NCCCN3CCOCC3)ccc12", "hERG current change (%, negative = inhibition) at 10uM": -29.7},
      {"smiles": "CCCOc1ccc2oc(=O)c3c(c2c1)CCCN3C(=O)CN1CCCC(C(=O)OCC)C1", "note": "(stereo not drawn)", "hERG current change (%, negative = inhibition) at 10uM": -65.5},
      {"smiles": "Cc1ccc(CNC(=O)C2CCN(S(=O)(=O)N3CCCCC3)CC2)cc1", "hERG current change (%, negative = inhibition) at 10uM": -11.4},
      {"smiles": "Cc1csc(NC(=O)c2ccc(COc3ccccc3)o2)n1", "hERG current change (%, negative = inhibition) at 10uM": -17.7},
      {"smiles": "COc1ccc(S(=O)(=O)N2CCCN(CC(=O)Nc3ccccc3F)CC2)cc1", "hERG current change (%, negative = inhibition) at 10uM": -55.7},
      {"smiles": "O=C(CN1CCCCCC1)N/N=C/c1ccc2ccccc2c1", "hERG current change (%, negative = inhibition) at 10uM": -64.6},
      {"smiles": "COc1ccc(C2(c3ccc(OC)cc3)NC(=O)N(CC(=O)Nc3ccc(OC)c(OC)c3)C2=O)cc1", "hERG current change (%, negative = inhibition) at 10uM": -2.49},
      {"smiles": "O=C(c1cc(=O)c2ccccc2o1)N1CCN(c2ccccc2)CC1", "hERG current change (%, negative = inhibition) at 10uM": 1.71},
      {"smiles": "CC1(C)Cc2ccccc2-c2nc3n(c(=O)c21)CCCS3", "hERG current change (%, negative = inhibition) at 10uM": 12.8},
      {"smiles": "CC/C(O)=C1\\C(=O)CC(c2ccccc2)CC1=NCCC(=O)O", "note": "(stereo not drawn)", "hERG current change (%, negative = inhibition) at 10uM": 15.6},
      {"smiles": "CCN(CC)C(=O)N1CCN(C)CC1.O=C(O)CC(O)(CC(=O)O)C(=O)O", "hERG current change (%, negative = inhibition) at 10uM": 23.2},
      {"smiles": "N#Cc1c(-c2ccccc2)c(-c2ccccc2)nn(CC(=O)NNC(=O)Nc2ccc(Cl)c(Cl)c2)c1=O", "hERG current change (%, negative = inhibition) at 10uM": -1.35},
      {"smiles": "NC1=NC[C@H](Cc2ccccc2)N1CCc1cccc(F)c1", "hERG current change (%, negative = inhibition) at 10uM": 6.16},
      {"smiles": "O=C(CN(c1ccccc1)S(=O)(=O)c1ccccc1)N1CCOCC1", "hERG current change (%, negative = inhibition) at 10uM": 4.9},
      {"smiles": "COc1ccc(Cl)cc1NC(=O)COC(=O)c1c(-c2ccccc2)noc1C", "hERG current change (%, negative = inhibition) at 10uM": -2.53},
      {"smiles": "COc1ccc(-c2c(C(F)(F)F)oc3cc(OCC(=O)Nc4ccccc4C(F)(F)F)ccc3c2=O)cc1OC", "hERG current change (%, negative = inhibition) at 10uM": 4.91}
    ]}
  ]
}
